Measurements from PubChem BioAssay AID2240 (Broad Institute, 2010).
Hit rate of the full screen: of about 37,000 compounds, about 100 (0.27%) were called active. What follows is part of a selection rich in actives, with near analogues and random picks from the rest. Values without a mark were called inactive. Cut-off read from the data, not from the text of the source: active = inhibition above about 85%; inconclusive = no clear call, values can overlap the other calls; inactive = below about 68%.

experiment: inhibitors of MITF, primary screen, MITF inhibitor project, cell-based, luminescence (AID 2240); details: TRPM1 promoter luciferase, 24 h, stronger effect = higher value, concentration not given here;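 note: human melanocyte line stably carrying TRPM1 promoter luciferase reporter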

SMILES | inhibition
C[C@H](CO)N1C[C@H](C)[C@@H](CN(C)Cc2ccc(C(F)(F)F)cc2)Oc2c(NC(=O)NC3CCCCC3)cccc2C1=O | 15.8%
C[C@@H]1CN([C@@H](C)CO)C(=O)Cc2cc(NC(=O)Cc3ccccc3)ccc2O[C@@H]1CN(C)Cc1ccc2c(c1)OCO2 | 4.15%
CC1(C)Cc2c(sc3ncn4nc(COc5ccc(Cl)cc5)nc4c23)C(C)(C)N1 | 6.06%
C[C@@H]1CN([C@H](C)CO)C(=O)c2cc(NS(=O)(=O)c3cn(C)cn3)ccc2O[C@H]1CN(C)S(=O)(=O)c1ccc(Cl)cc1 | -0.174%
CCSC1=C(C#N)C(=O)NCS1 | -7.65%
O=C(CSc1nccc(=O)[nH]1)Nc1ccc([N+](=O)[O-])cc1 | -3.55%
CS(=O)(=O)N(CC(=O)Nc1cc(C(F)(F)F)ccc1Cl)c1ccccc1Br | -1.7%
Cc1ccc(S(=O)(=O)Nc2ccc3c(c2)C(=O)N([C@@H](C)CO)C[C@@H](C)[C@H](CN(C)Cc2ccc(C(F)(F)F)cc2)O3)cc1 | 24.8%
C[C@H]1CN([C@@H](C)CO)C(=O)c2cc(NS(C)(=O)=O)ccc2O[C@@H]1CN(C)S(=O)(=O)c1ccc(Cl)cc1 | -7.11%
Cc1cccc(NC(=O)CSc2nc3c(cc2C#N)CCCCC3)c1 | 0.0416%
C[C@H]1CN([C@@H](C)CO)C(=O)Cc2cc(NC(=O)Cc3ccccc3)ccc2O[C@@H]1CN(C)S(=O)(=O)c1ccc(Cl)cc1 | 12.5%
COC(=O)c1scc(S(=O)(=O)C(C)(C)C)c1-n1cccc1 | 3.33%
Cc1ccc(S(=O)(=O)N(C)C[C@@H]2Oc3ccc(NC(=O)Nc4ccc(F)cc4)cc3C(=O)N([C@H](C)CO)C[C@@H]2C)cc1 | -19.7%
C[C@@H]1CCCCO[C@H](CN(C)C(=O)C2CCCCC2)[C@@H](C)CN([C@H](C)CO)C(=O)c2cc(NC(=O)C3CCCCC3)ccc2O1 | -0.585%
C[C@@H]1CN([C@@H](C)CO)C(=O)c2cccc(NC(=O)Nc3ccccc3)c2O[C@H]1CN(C)Cc1ccccc1 | 41.2%
O=S(=O)(c1ccccc1)c1nc(-c2ccccc2F)oc1NCc1cccnc1 | -15.8%
C[C@H]1CN([C@@H](C)CO)C(=O)Cc2cc(NC(=O)NC3CCCCC3)ccc2O[C@@H]1CN(C)Cc1ccc(Oc2ccccc2)cc1 | 33.3%
COc1ccc(NC(=O)CN(C)S(=O)(=O)c2ccccc2)cc1OC | -9.83%
C[C@@H]1CN([C@@H](C)CO)C(=O)c2cccc(NS(=O)(=O)c3cn(C)cn3)c2O[C@H]1CN(C)Cc1ccc(Cl)c(Cl)c1 | -17%
CC1OC(OC2C(OC3C(O[C@H]4CC[C@@]5(C)C(CC[C@]6(C)C5CC=C5[C@@H]7CC(C)(C)C[C@@H](O)[C@]7(C)CC[C@]56C)C4(C)C)OC(C(=O)O)C(O)C3O)OC(CO)C(O)C2O)C(O)C(O)C1O (stereo partly specified) | -6.6%
C[C@@H]1CN([C@@H](C)CO)C(=O)Cc2cc(NC(=O)Cc3ccccc3)ccc2O[C@@H]1CN(C)Cc1ccc(Oc2ccccc2)cc1 | 41.7%
Cc1ccc(-n2c(SCC(=O)Nc3cccc(C)c3C)nc3ccccc3c2=O)cc1 | 14.3%
C[C@H](CO)N1C[C@H](C)[C@H](CN(C)C(=O)Nc2ccc3c(c2)OCO3)Oc2ccc(NC(=O)Nc3ccccc3)cc2CC1=O | -9.08%

SMILES | inhibition
Cc1ccc(C)c(NC(=O)CSc2nc(C)nc3sc(C)c(C)c23)c1 | 3.61%
COc1ccc(S(=O)(=O)Nc2ccc3c(c2)CC(=O)N([C@H](C)CO)C[C@H](C)[C@H](CN(C)C(=O)Nc2ccccc2)O3)cc1 | -16.9%
O=C(CCCN1C(=O)c2ccccc2C1=O)Nc1cccc2c1CCCC2 | -8.57%
c1ccc(Cn2c3ccccc3c3nnc(SCc4ccc5nonc5c4)nc32)cc1 | 20.6%
Cc1ccc(-n2c(SCC(=O)Nc3ccc(F)c(F)c3)nnc2-c2cnccn2)cc1 | -1.94%
C[C@@H]1CN([C@H](C)CO)C(=O)c2cccc(NC(=O)Nc3ccc4c(c3)OCO4)c2O[C@H]1CN(C)C(=O)Nc1ccc(F)cc1 | 7.91%
Oc1ccc(CN2CCCC2)c2cccnc12 | 40.6%
C[C@@H]1CCCCO[C@H](CN(C)Cc2ccc(Cl)c(Cl)c2)[C@@H](C)CN([C@H](C)CO)C(=O)c2cc(NS(=O)(=O)c3cn(C)cn3)ccc2O1 | -5.53%
Cc1ccc(-n2c(SCC(=O)Nc3ccccc3F)nnc2-c2ccccc2)cc1C | 10.1%
CS(=O)(=O)N(CC(=O)Nc1ccc(Br)cc1)c1cc(Cl)c(Cl)cc1Cl | -6.97%
Cc1nc(SCC(=O)O)[nH]c(=O)c1Oc1ccccc1 | -13.2%
COc1cc([N+](=O)[O-])ccc1NC(=S)NCc1cc(C)n(C)n1 | -13.2%
COc1ccc(-c2cnc3c(-c4ccsc4)cnn3c2)cc1 | 26.7%
CN(c1ccc(C(=O)NCc2ccccn2)cc1)S(C)(=O)=O | -16%
Cc1nn(-c2ccccc2)c(CC(C)(C)C(=O)O)c1C(=O)O | -5.62%
Cc1noc(C)c1NC(=O)N(C)C[C@@H]1Oc2ccc(NC(=O)C3CC3)cc2C(=O)N([C@H](C)CO)C[C@@H]1C | -4.76%
CC1=C(C(=O)OCc2ccccc2)OC(N)=C(C#N)C1c1ccc(F)cc1 (stereo unspecified) | -8.27%
Cc1ccc(NC(=O)CSc2nc3ccccc3s2)cc1[N+](=O)[O-] | -10%
C[C@@H]1CN([C@H](C)CO)C(=O)c2cc(NC(=O)Nc3ccccc3)ccc2O[C@@H]1CN(C)Cc1ccc(Cl)c(Cl)c1 | 34.3%
O=C(c1nc2ncccn2n1)N(Cc1ccccc1)Cc1ccccc1 | 3.11%
C[C@@H]1CCCCO[C@@H](CN(C)C(=O)CCC(F)(F)F)[C@@H](C)CN([C@H](C)CO)C(=O)c2cc(NC(=O)Nc3ccccc3)ccc2O1 | -11.3%
COc1ccc(NC(=O)N(C)C[C@H]2Oc3ccc(NS(=O)(=O)c4cccs4)cc3C(=O)N([C@@H](C)CO)C[C@H]2C)cc1 | -5.79%
Cc1noc(C)c1NC(=O)Nc1ccc2c(c1)C(=O)N([C@@H](C)CO)C[C@@H](C)[C@H](CN(C)Cc1ccc(C(F)(F)F)cc1)O2 | -0.382%

SMILES | inhibition
C[C@H](CO)N1C[C@H](C)[C@H](CN(C)S(=O)(=O)c2cn(C)cn2)Oc2c(NC(=O)c3ccc(-c4nccs4)cc3)cccc2C1=O | -4.22%
O=C(CSc1nccc(=O)[nH]1)Nc1cccc(Br)c1 | -6.51%
C[C@@H]1CN([C@H](C)CO)C(=O)c2cc(NS(=O)(=O)c3cccs3)ccc2O[C@@H]1CN(C)Cc1ccc(C(F)(F)F)cc1 | -1.87%
Cc1cc([N+](=O)[O-])nn1CC(=O)NC(C)C | 8.94%
CCc1ccc2c(c1)c1nc3ccccc3nc1n2CC(=O)OC | -10.5%
Cc1noc(C)c1S(=O)(=O)N(C)C[C@H]1Oc2ccc(NC(=O)CCN3CCOCC3)cc2CC(=O)N([C@H](C)CO)C[C@H]1C | 10.6%
C[C@H](CO)N1C[C@H](C)[C@@H](CN(C)Cc2ccc(C(F)(F)F)cc2)Oc2ccc(NC(=O)CCN3CCOCC3)cc2C1=O | -9.07%
C[C@@H]1CN([C@@H](C)CO)C(=O)c2cccc(NC(=O)c3nc4ccccc4s3)c2O[C@@H]1CN(C)Cc1ccc(Cl)c(Cl)c1 | 10.3%
C[C@H](CO)N1C[C@H](C)[C@H](CN(C)C(=O)Nc2ccccc2)Oc2ccc(NC(=O)C3CC3)cc2CC1=O | -0.845%
O=C(CSc1nnc(-c2ccccc2)n1-c1ccccc1)c1cccc([N+](=O)[O-])c1 | 5.69%
C[C@@H]1CN([C@@H](C)CO)C(=O)c2cc(NC(=O)Nc3ccccc3)ccc2O[C@H]1CN(C)C(=O)Nc1ccc(F)cc1 | 3.76%
O=C(CSc1nc2c(c(C(F)(F)F)n1)CCCC2)N1c2ccccc2Sc2ccccc21 | 11%
Cc1noc(C)c1S(=O)(=O)Nc1ccc2c(c1)CC(=O)N([C@H](C)CO)C[C@@H](C)[C@@H](CN(C)C)O2 | -9.62%
Cc1noc(C)c1NC(=O)Nc1ccc2c(c1)C(=O)N([C@H](C)CO)C[C@H](C)[C@@H](CN(C)C(=O)Nc1ccc(C(F)(F)F)cc1)O2 | -13.6%
C[C@@H]1CN([C@@H](C)CO)C(=O)c2cc(NC(=O)CCCN(C)C)ccc2O[C@@H]1CN(C)Cc1ccncc1 | 4.25%
O=C(CCn1nc(-c2ccc(Cl)cc2)c2ccccc2c1=O)Nc1cccc(C(F)(F)F)c1 | 4.42%
CC(C)(O)C(O)COc1c2occc2cc2ccc(=O)oc12 (stereo unspecified) | -25%
Cc1cc(C)c2c(c1)CC(C)(C)c1[nH]c(-c3ccccc3)nc1-2 | 12.3%
O=S(=O)(NCCc1ccccc1)c1ccccc1 | -1.44%
O=C(CN1CCOCC1)Nc1sc2c(c1C(=O)Nc1ccc(Br)cc1)CCC2 | 53%
COc1ccc(C)cc1S(=O)(=O)N1CCCC(C(=O)Nc2ccccc2C(F)(F)F)C1 (stereo unspecified) | 4.41%
C[C@H]1CN([C@@H](C)CO)C(=O)Cc2cc(NS(=O)(=O)c3ccc(Cl)cc3)ccc2O[C@H]1CN(C)S(C)(=O)=O | 0.52%
C[C@H]1CN([C@@H](C)CO)C(=O)c2cc(N(C)C)ccc2O[C@@H]1CN(C)Cc1ccccc1 | -14.1%

SMILES | inhibition
C=C1C(=O)O[C@H]2C3=C(C)C[C@H](OC(C)=O)C[C@]3(C)CC[C@@H]12 | 8.27%
C[C@H](CO)N1C[C@H](C)[C@H](CN(C)Cc2ccc(-c3ccccc3)cc2)Oc2ccc(NS(=O)(=O)c3ccccc3)cc2C1=O | 0.813%
COc1ccc(CCNc2nc(-c3cccc(NC(C)=O)c3)cs2)cc1OC | 15.8%
CN(CC(=O)Nc1ccc(F)cc1)S(=O)(=O)c1ccccc1 | -37.2%
O=C(O)CCCC=C(c1ccccc1)c1ccccc1 | 12.2%
COc1ccc(CN(C)C[C@@H]2Oc3ccc(NC(=O)Nc4ccc(OC)cc4)cc3C(=O)N([C@H](C)CO)C[C@H]2C)cc1 | -5.96%
O=C(NCCCn1ccnc1)c1cc2c(s1)CCCC2 | 1.51%
COc1ccc(C)cc1S(=O)(=O)N(C)CC(=O)Nc1ccc(Br)cc1F | 8.55%
Cc1ccc(S(=O)(=O)N(C)C[C@H]2Oc3c(NS(=O)(=O)c4cccs4)cccc3C(=O)N([C@@H](C)CO)C[C@@H]2C)cc1 | 0.709%
COc1ccc(CN(C)C[C@@H]2Oc3ccc(NS(=O)(=O)c4cn(C)cn4)cc3C(=O)N([C@@H](C)CO)C[C@H]2C)cc1 | -13%
C[C@H]1CN([C@@H](C)CO)C(=O)c2cc(NC(=O)NC3CCCCC3)ccc2O[C@@H]1CN(C)C(=O)Nc1cccc2ccccc12 | 10.4%
COc1ccccc1NC(=O)CN(c1ccc(Br)c(C)c1)S(C)(=O)=O | -1.36%
Oc1c(Cl)cc(Cl)c(Cl)c1Cc1c(O)c(Cl)cc(Cl)c1Cl | 93.7% (active)
C[C@@H]1CN([C@H](C)CO)C(=O)c2cc(N(C)C)ccc2O[C@@H]1CN(C)S(=O)(=O)c1cn(C)cn1 | 0.48%
O=C(CN1CCOCC1)Nc1ccc(NC(=O)CN2CCOCC2)c(Cl)c1 | -25.8%
Cc1ccc(C23CC4CC(CC(CN)(C4)C2)C3)cc1C | 94.1% (active)
Nc1cc(N)nc(SCC(=O)c2ccc(Br)cc2)n1 | -22.1%
O=C(CCn1nc(-c2ccccc2)c2ccccc2c1=O)Nc1cccc(Br)c1 | 6.27%
CCc1ccccc1NC(=O)Cn1cnc2scc(-c3ccc(OC)cc3)c2c1=O | 27.3%
C[C@@H]1CN([C@@H](C)CO)C(=O)c2cc(NS(=O)(=O)c3ccc(F)cc3)ccc2O[C@@H]1CN(C)C(=O)NC1CCCCC1 | 1.15%
CCCN1C(=O)C(NS(=O)(=O)c2ccc(N)cc2)(C(F)(F)F)C(C(=O)OC)=C1C (stereo unspecified) | 5.23%
C[C@H](CO)N1C[C@H](C)[C@H](CN(C)CC2CCCCC2)Oc2ccc(NC(=O)C3CCCCC3)cc2C1=O | -9.78%
